Test results as given in PubChem BioAssay AID1508600 (Functional Genomics Laboratory (NCATS/FGL), 2020).
Out of some 53,000 sequences screened, about 3,700 (7%) were called active. The entries come from a sample that favours actives as a whole. Values without a mark were called inactive.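 The calls were made as follows: active = gene knockdowns whose robust z-score for IL-1 alpha signal is at least 2 or at most -2, so actives lie on both sides; inactive = the rest.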

Experiment: Components of the Cytosolic LPS Sensing Pathway: Gene Identification via Genome-wide siRNA Screen;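 also: robust z of the log signal after scaling to non-targeting control siRNA wells of the plate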
Details: RAW264.7 macrophages, IL-1a HTRF, actives lie on both sides, screened at 100 nM (by protocol), cells primed 5 h with Pam3CSK4 first
Outline: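 Read-out: IL-1a HTRF on supernatant, divided by plate negative-control median ×100, log-transformed and converted to robust z-score. Cells were RAW264.7 given 100 nM siRNA, Pam3CSK4-primed 5 hours, then LipidA-transfected 24 hour.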

| Sequence | z-score |
| --- | --- |
| GGCCUAAACCCUUUCAUCUTT against V1rb6 | -0.0202 |
| GGUGCUCCUAUCCUGUUCATT against Lhfp | -0.331 |
| GCCAAUAGUAACCAGCCAGTT against Prkab1 | -2.07 (active) |
| CCUGAAGGGUCUGGCAAAATT against Zfp804a | 0.66 |
| GGAAGUUACUGUGAGAUAATT against Mtbp | 0.265 |
| CGGAAUGAUUCUGACUAAUTT against Mmp7 | 0.546 |
| GGCUACCAUAGGUUUUAAUTT against Serinc4 | 0.946 |
| CAUGAACGUGGGUAAAACGTT against Rab20 | -0.878 |
| GGCUAAAGAAUAAAGAUCCTT against Cadm2 | 1.66 |
| CGUGAAUCACUAUACAUAATT against A630052C17Rik | -1.39 |
| GCUAAUGAAGCAGAGCUGUTT against Olfr1359 | 0.388 |
| GGAUAUCAUCGUGUUUAUUTT against Vps45 | 0.612 |
| GGACUAUAGAUCCUAAGUCTT against Kcnab2 | -0.246 |
| GGAAUUUAAGGUGUUCACATT against Lcn3 | -0.197 |
| GGGUUUCAAUGGCACAAUUTT against Kif3b | 2.12 (active) |
| GGGAGUUAUUUAAGAUUCUTT against Has1 | 0.0567 |
| GGUUUUAAAGGCCAUAUUGTT against Msmo1 | -1.72 |
| GCGAACUCCUCUUUAGGCATT against Chrng | -0.594 |
| CCUGAACCACUUGUUAAAUTT against Rnf10 | 0.124 |
| GGGAGGAGAAAAAUAUUCUTT against Olfr1094 | -1.5 |
| GGAAGAAGGAAGGUUCAGATT against Strm | -0.581 |
| GGCCAAGAAGAGAAAAACATT against Ccne2 | -1.54 |

| Sequence | z-score |
| --- | --- |
| CCUGACAUUCUUUAAUCCATT against Synb | 0.6 |
| GGAAAUGCGCCAUGAGUUGTT against Soga3 | -0.124 |
| GGUCACAUCGUCCUUACAGTT against Rps6ka4 | -2.05 (active) |
| CGGGAUAGCUGUCCUGUUATT against Mrps14 | 0.127 |
| GGUUCUCUGCCAGUUCUGUTT against Mid1 | 3.32 (active) |
| GCUUUUCCGUGAUCAUACATT against Tex14 | 0.0691 |
| GGAAAGCUUCAAAAUGGUGTT against Foxj2 | -1.26 |
| GACCAGAAAUUUAAGUGCUTT against Dnajc30 | 1.5 |
| GGAAGGAAAUGUGUGAAAUTT against 4930555G01Rik | -0.194 |
| GCGCGCAGUGAACGAAAAATT against Mycn | 1.14 |
| GGAUGGUCUGCUAUUACAUTT against Phf7 | 0.832 |
| GAUGGACAAACGGAAGUGCTT against Iapp | 0.322 |
| GGAUGAAUCUGAAGAUUCCTT against Nol3 | 0.113 |
| GCCUAUCACGAGCUAUGAUTT against Shkbp1 | -1.5 |
| GGCAGGUAUGGAUGUAUUGTT against Renbp | -1.72 |
| GGGUUCAUUUCUCAAAAUUTT against Nol7 | -0.831 |
| CGGAAAAGAUCCCUAUUGUTT against Adam5 | 0.373 |
| GGCUAGUUUUCUCUUAAAUTT against Usp1 | -3.12 (active) |
| GCAUCUCACUCGUAAAGGUTT against Tmprss11f | -0.555 |
| GCAUGAAUUGUGGAAGAGATT against Csnk1a1 | 2.71 (active) |
| CGUAGAUGUCCUAGAAUUGTT against Rundc1 | 1.37 |
| GGCUUCCUUUUUGAAGCUATT against Slc35b4 | 0.258 |

| Sequence | z-score |
| --- | --- |
| GGAAAUAAAGUCCAUAGAATT against B3gnt3 | 0.00261 |
| GGACCUAUACAAGGGAGGUTT against Il1f10 | 1.17 |
| GGAGUUUCUUCAGUUCCUUTT against Dld | 0.87 |
| GGGAAUUUGGGCAUGAUCATT against Olfr44 | -2.02 (active) |
| GGAUAGAAACAUUUCUGUGTT against Olfr1145 | 2.1 (active) |
| GCCCUUGCACUAUUUUUCCTT against Olfr1218 | 0.902 |
| GGCUAUGAAUAAACUUUUCTT against Olfr1016 | 0.429 |
| GCCUACGUUACCUUGAUCCTT against Slc16a12 | 0.0774 |
| GGCAAUCAUUGGACUAUACTT against Nckap1 | -2.81 (active) |
| GGCCUGUGGAAGAAAUACGTT against Pdhb | 1.82 |
| CCUGAAAGAUGCUCUCUAUTT against Inpp4b | 4.27 (active) |
| GGACUUUCACAGACCACUUTT against Rgma | 0.999 |
| CGGGAUAUCAUUCUCCAUATT against Lnpep | 0.62 |
| GCAUCCUACUUCUCAACUUTT against Ceacam12 | 0.328 |
| GCAGUGUCGCAUUACAUCGTT against Sec16a | 3.45 (active) |
| GGAAGGUUGUAAGUUUAAATT against Krtap14 | 2.12 (active) |
| CGAGGAGUUGGAUUUCAGGTT against Dnmbp | -0.713 |
| GGUAACAUCUAUAUAUCACTT against Rb1 | 1.56 |
| GGCCCUAUUAGAGAUAAAATT against Robo3 | -1.2 |
| CCAAUGACUUCUGGUUAGATT against Tdpoz1 | 0.665 |
| CCCUGAGAAGGAUGCGAAATT against Mgat4b | 0.44 |
| CGGCCUCCAUGUUAAGAUATT against Csf2rb2 | -0.249 |

| Sequence | z-score |
| --- | --- |
| GGAAUCAGCAAACUCAACCTT against Rnase11 | -0.748 |
| GGACCGAUUAAGGAAGGAATT against Ppp1r1a | 2.49 (active) |
| GCUUAAGAGAUUCAAAUUGTT against Olfr1317 | 0.036 |
| GGAUGAGCUGAGGAAAUCCTT against Psd2 | -0.535 |
| GGACGAUUCCCAGUUUCUGTT against Phf1 | 1.25 |
| GGCCAAGAUUAGAUUGCUUTT against Senp2 | 2.57 (active) |
| GGAUCUUCUUCUAUCAGUCTT against Ncf4 | 0.487 |
| GCACUAAGUCCCAUGUGUCTT against Trim11 | -1.01 |
| GGUUGGAAAUGACUAAUAATT against Slco6c1 | -1.01 |
| GGAAUAUUGGUUGUGAUGATT against Ralb | -0.197 |
| GCGGAUUGUCUUCCUAGACTT against Smg9 | -1.14 |
| CCAUUUCUUUCAGUGGCUGTT against Olfr48 | -0.47 |
| GCUGUCGACUUUAAAAGGUTT against Pcdhga7 | -0.356 |
| AACCAGAGGUCCUAAAUACTT against Mmp28 | -0.948 |
| CCAGUGGUCAUUCUUGUCUTT against Olfr1076 | 0.314 |
| GGUUGACCUGUGCUUUUCGTT against Arr3 | -0.625 |
| GCAAAACCAAGUGAAUGUGTT against Plac1 | -0.774 |
| GGUUGUCUGGAAUUUCCAUTT against Immp2l | 3.81 (active) |
| CCCUACUGUAUUAGAAAACTT against Dnph1 | 2.1 (active) |
| GGAGAAACGAAAAGACUCUTT against Brpf1 | -2.25 (active) |
| CCUGAAAGCUAAUAUGAAATT against Defb44-ps | 0.0593 |
| GCACUGAUGUAAGGUAACCTT against Prdm4 | 2.48 (active) |

| Sequence | z-score |
| --- | --- |
| GGAGCUGAUGACUUCAGGCTT against Mmp19 | 1.17 |
| GAUACUUGGCUCCUAGAAGTT against Olfr803 | -1.22 |
| GGAUCAAUGAAAAUGAGAATT against Fzr1 | -0.0554 |
| GGGAUAUCCUACCAGGUCATT against Ppard | -1.24 |
| GGUGUCUGAUUCUAACAUATT against Catsper4 | 0.589 |
| GGUGGGUCAAUGAUCCAGGTT against Fabp9 | -2.11 (active) |
| GGACAGUUCUAAAAUUCCCTT against Olfr780 | -1.73 |
| CGACUGUCGUUUGUUGAUGTT against Tktl2 | -0.766 |
| GGCUGACAGACAAGAUUGUTT against Tfb1m | -1.3 |
| GGAGAAUGCCCUGAUAUAGTT against Hyal5 | 1.56 |
| GCACUCACGAUCAUCUUUGTT against Has1 | -0.513 |
| GGCAUUAACCUGAGAUGAUTT against Sprr2i | -1.42 |
| GGUACAUGAUCAAUUUAGATT against Tspyl4 | 0.726 |
| GGAAGAUAAAUCACAAUCATT against Cdc37l1 | 0.051 |
| GGAUUCAAUUUUUUGCCAUTT against Pbdc1 | -1.74 |
| GCUGAAAAUAUACCAUUCATT against Colec10 | -0.798 |
| GGAAUGAUAGAAAAUGGACTT against Gvin1 | -2.16 (active) |
| GGAUAAAGGAAAAGAAACATT against Rcvrn | -1.34 |
| GGGAUGAGUUCUUGUAAAUTT against Unc50 | -1.32 |
| GGAUACCAAGAUUCCAAAUTT against Pik3r4 | 2.19 (active) |
